Reference: PubChem BioAssay
Calls of active or inactive are those of the source.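 Rule for the calls, unless noted: active = NADPH fluorescence slope more negative than the mean of all samples by about 3 SD, 99.7% confidence; inactive = the rest.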

Key:
[1] = inhibitors of TNFa-induced NFkB p65 translocation, primary screen, imaging, HUVEC, MLSMR starter and 10KST1 sets (AID 438;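 active = inhibition above 20% together with a positive visual image hit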;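 note: compound added about 3h40 before a 20 min TNFalpha stimulation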;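 for inhibition: signal is the nuclear over cytoplasmic p65 intensity ratio per well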); settings: HUVEC TNFa-induced p65 nuclear translocation; cell count: measured here: nuclei count (cytotoxicity indicator), at 2.08 µM; inhibition: at 2 µM, stronger effect = higher value, 0% TNFa-plus-vehicle, 100% no-TNFa wells
[2] = inhibitors of mutant huntingtin aggregation, primary screen, imaging, exon1htt(103Q)mCFP cells, high-content imaging (AID 483;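 active = visual image review flags a hit and inhibition of aggregation exceeds 20%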;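 note: compound exposure lasted 3 days before fixation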;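 for nuclei count: percent of the per-plate median nuclei count of sample wells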); settings: exon1htt(103Q)mCFP cell line, aggregate imaging, at 2 µM; inhibition of aggregation: stronger effect = higher value; nuclei count: measured here: cell count, toxicity
[3] = inhibitors of E-selectin induction by TNFa, primary screen, imaging, HUVEC, immunofluorescence, MLSMR starter and 10KST1 sets (AID 487;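 active = visually confirmed hit in the image check and inhibition above 20%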;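 for inhibition: signal is fraction of cell area covered by stained E-selectin grains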;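 for nuclei count: 100% = median nuclei count of all wells on the same plate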); settings: HUVEC TNFalpha-induced E-selectin immunofluorescence imaging, at 2 µM; inhibition: stronger effect = higher value; nuclei count: measured here: cell number, toxicity
[4] = biological target: Voltage-gated potassium channel subunit beta-2 (Rattus norvegicus) (UniProt P62483); assay: KvBeta enzyme negative modulators, primary screen, biochemical, NADPH fluorescence (AID 622;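 active = fluorescence slope higher than the sample average by over 3 SD, cut at about -0.22 in these data, passing the limit was not always enough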;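 note: slope of raw intensity against log time taken from 70 to 1610 s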); settings: recombinant KvBeta, 4-cyanobenzaldehyde reduction, at 10 µM, stronger effect = higher value
[5] = biological target: Voltage-gated potassium channel subunit beta-2 (Rattus norvegicus) (UniProt P62483); assay: KvBeta positive modulators, primary screen, biochemical, NADPH fluorescence (AID 623); settings: Recombinant KvBeta, NADPH fluorescence decrease slope, 10 min; at 10 µM; stronger effect = lower value;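 note: fluorescence intensity change per second fitted from 20 to 320 s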
[6] = biological target: Alpha-2C adrenergic receptor (Homo sapiens) (UniProt P18825); assay: modulators of alpha2C/GIRK thallium flux, primary screen, cell-based, HEK293 alpha2C/GIRK1/2 (AID 624;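 active = fluorescence slope after compound addition differing from the mean of all screened samples at 99.7% confidence, in either direction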;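 note: slope of fluorescence ratio to pre-addition baseline per second over 15 to 24 s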); settings: thallium flux BTC fluorescence, at 10 µM, actives lie on both sides
[7] = inhibitors of Sendai virus-induced IRF3 signaling, primary screen, TLR/RLR signaling modifier project, cell-based, Sendai virus stimulus, luciferase, 10K MLSCN set (AID 602276;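 active = inhibition at or above 50% at 10 µM; inactive = inhibition below 50%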;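 note: firefly luciferase from ISG56 promoter only with Renilla not read in this screen; 0% = Sendai virus plus DMSO and 100% = medium plus DMSO without virus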); settings: HEK293 RL24 IRF3 luciferase reporter, at 10 µM, stronger effect = higher value
[8] = inhibitors of poly I:C-induced TLR3 signaling, primary screen, cell-based, poly I:C stimulus, luciferase, 10K MLSCN set (AID 602277;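 active = inhibition of the reporter signal at or above 50%; inactive = inhibition below 50%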); settings: HEK293-TLR3 RL24 IRF3 luciferase reporter, at 10 µM, stronger effect = higher value

Sequence of Voltage-gated potassium channel subunit beta-2 (Rattus norvegicus) (P62483 whole entry, looked up): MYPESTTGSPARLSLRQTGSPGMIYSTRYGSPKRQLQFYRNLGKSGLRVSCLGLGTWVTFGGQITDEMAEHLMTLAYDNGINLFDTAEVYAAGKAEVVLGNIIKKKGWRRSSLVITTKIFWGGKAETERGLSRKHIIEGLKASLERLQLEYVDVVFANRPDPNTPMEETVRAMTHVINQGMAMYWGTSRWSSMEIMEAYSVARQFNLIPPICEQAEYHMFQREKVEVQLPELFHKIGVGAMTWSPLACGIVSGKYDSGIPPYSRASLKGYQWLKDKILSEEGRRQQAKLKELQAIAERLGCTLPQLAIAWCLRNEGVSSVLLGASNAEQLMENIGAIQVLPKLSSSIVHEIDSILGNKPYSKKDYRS
Sequence of Alpha-2C adrenergic receptor (Homo sapiens) (P18825 whole entry, looked up): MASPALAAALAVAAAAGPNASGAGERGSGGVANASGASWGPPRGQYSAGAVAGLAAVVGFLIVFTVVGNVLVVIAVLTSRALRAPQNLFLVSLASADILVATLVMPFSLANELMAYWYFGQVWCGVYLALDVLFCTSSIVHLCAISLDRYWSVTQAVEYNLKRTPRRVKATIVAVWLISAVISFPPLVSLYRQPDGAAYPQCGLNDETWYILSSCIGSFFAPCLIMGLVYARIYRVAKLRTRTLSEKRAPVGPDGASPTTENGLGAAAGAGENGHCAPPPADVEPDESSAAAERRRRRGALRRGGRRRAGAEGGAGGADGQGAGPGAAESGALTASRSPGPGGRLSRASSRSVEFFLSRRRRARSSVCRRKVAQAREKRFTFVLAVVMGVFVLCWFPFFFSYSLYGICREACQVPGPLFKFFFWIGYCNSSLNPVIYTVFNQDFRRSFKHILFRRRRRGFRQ

Row | SMILES | cell count [1] | inhibition [1] | inhibition of aggregation [2] | nuclei count [2] [%] | inhibition [3] | nuclei count [3] [%] | fluorescence slope [4] | NADPH fluorescence slope [5] | slope [6] | inhibition [7] | inhibition [8]
1 | Cc1ccc(-n2c(SCC3CCCCO3)nnc2-c2ccco2)cc1 (configuration not stated) | 573 | 0.5% (inactive) | 7.5% (inactive) | 86.9 | -17.5% (inactive) | 102 | -0.413 (inactive) | -4.4e-05 (inactive) | 0.00422 (inactive) | 20.5% (inactive) | 25.2% (inactive)
2 | COc1ccc(S(=O)(=O)Cc2ccc(C(=O)N3CCN(Cc4ccccc4)CC3)o2)cc1 | 583 | -4.8% (inactive) | 21.6% (inactive) | 98.6 | -37.7% (inactive) | 121 | -0.588 (inactive) | -1.9e-05 (inactive) | 0.0068 (inactive) | -3.69% (inactive) | 28.9% (inactive)
3 | O=C(CCSc1ccccc1)Nc1ccc(S(=O)(=O)N2CCOCC2)cc1 | 381 | 5.2% (inactive) | 8.5% (inactive) | 105 | -102% (inactive) | 109 | -0.53 (inactive) | -5.2e-06 (inactive) | 0.00555 (inactive) | 18.1% (inactive) | 11.6% (inactive)
4 | Cc1ccc(-c2nnc(SC(C)C#N)n2N)cc1 (configuration not stated) | 516 | -3.8% (inactive) | -0.7% (inactive) | 95.1 | -93.5% (inactive) | 137 | -0.587 (inactive) | -3.8e-05 (inactive) | 0.00692 (inactive) | 10.4% (inactive) | 19% (inactive)
5 | CCC(C(=O)NC1CCCC1)N(Cc1ccco1)C(=O)Cn1nnc(-c2ccc(C)cc2)n1 (configuration not stated) | 478 | 1.7% (inactive) | 10.6% (inactive) | 114 | -150% (inactive) | 112 | -0.617 (inactive) | -1.6e-05 (inactive) | 0.0026 (inactive) | 10.8% (inactive) | -7.83% (inactive)
6 | CCN(CC(=O)NCc1cccs1)C(=O)c1cc(S(=O)(=O)N2CCOCC2)ccc1C | 591 | -9.6% (inactive) | -22.2% (inactive) | 107 | -82.2% (inactive) | 136 | -0.466 (inactive) | -3.7e-05 (inactive) | 0.00388 (inactive) | 1.74% (inactive) | 27.8% (inactive)
7 | CCOc1ccc(NC(=O)CN2CCN(CC(=O)c3ccc(OCC)cc3)CC2)cc1 | 418 | 2.1% (inactive) | -16% (inactive) | 110 | -73% (inactive) | 112 | -0.397 (inactive) | -5.5e-05 (inactive) | 0.00276 (inactive) | 10.7% (inactive) | 24.5% (inactive)
8 | CCc1c(C(=O)Nc2cc(C)ccc2OC)[nH]c(C)c1C(C)=O | 313 | -1.7% (inactive) | -4.5% (inactive) | 65.3 | 2.7% (inactive) | 76.2 | -0.424 (inactive) | 1.1e-05 (inactive) | 0.00495 (inactive) | 23.1% (inactive) | 27.6% (inactive)
9 | Cc1ccnc(NS(=O)(=O)c2ccc(NC(=O)Cc3cccs3)cc2)n1 | 301 | 6.3% (inactive) | 0.7% (inactive) | 67 | -83.5% (inactive) | 104 | -0.408 (inactive) | 6.5e-05 (inactive) | 0.00546 (inactive) | -4.32% (inactive) | -12.1% (inactive)
10 | CCN1CCN(C(=O)c2cn(CC)c3ccc(S(=O)(=O)N(C)C)cc3c2=O)CC1 | 639 | 1.3% (inactive) | 12.4% (inactive) | 100 | -30% (inactive) | 107 | -0.59 (inactive) | -3.2e-05 (inactive) | 0.00681 (inactive) | 7.55% (inactive) | 20.6% (inactive)
11 | CC(NC(=O)c1ccc2c(c1)OCO2)C(c1cccs1)N1CCOCC1 (configuration not stated) | 462 | -6.6% (inactive) | 17.3% (inactive) | 113 | -29.4% (inactive) | 115 | -0.618 (inactive) | 2.3e-05 (inactive) | 0.00632 (inactive) | 12.6% (inactive) | 15.4% (inactive)
12 | CCc1nn(CC(=O)NCCCN2CCc3ccccc3C2)c(=O)c2cc3sccc3n12 | 811 | -6.4% (inactive) | 5.9% (inactive) | 138 | -64% (inactive) | 116 | -0.602 (inactive) | 9.3e-06 (inactive) | 0.00659 (inactive) | 2.67% (inactive) | 50.9% (active)
